From article PMC7862700, “An all-to-all approach to the identification of sequence-specific readers for epigenetic DNA modifications on cytosine”

Legend:
Assay in all cases: DAPPL (digital affinity profiling via proximity ligation, sequencing); 10 mM Tris-HCl pH 7.5, 50 mM NaCl, 1 mM DTT, 4% glycerol, room temperature, 30 min; GST-TFs on glutathione beads, 16-mer random dsDNA library, 0.1% formaldehyde crosslink after washing; high values mean tight binding
Conditions in all cases: protein: recombinant; tags: N-terminal GST; dsDNA, one strand shown
ERF = target: T1, ERF (Homo sapiens, UniProt P50548 1-548)
T1 sequence: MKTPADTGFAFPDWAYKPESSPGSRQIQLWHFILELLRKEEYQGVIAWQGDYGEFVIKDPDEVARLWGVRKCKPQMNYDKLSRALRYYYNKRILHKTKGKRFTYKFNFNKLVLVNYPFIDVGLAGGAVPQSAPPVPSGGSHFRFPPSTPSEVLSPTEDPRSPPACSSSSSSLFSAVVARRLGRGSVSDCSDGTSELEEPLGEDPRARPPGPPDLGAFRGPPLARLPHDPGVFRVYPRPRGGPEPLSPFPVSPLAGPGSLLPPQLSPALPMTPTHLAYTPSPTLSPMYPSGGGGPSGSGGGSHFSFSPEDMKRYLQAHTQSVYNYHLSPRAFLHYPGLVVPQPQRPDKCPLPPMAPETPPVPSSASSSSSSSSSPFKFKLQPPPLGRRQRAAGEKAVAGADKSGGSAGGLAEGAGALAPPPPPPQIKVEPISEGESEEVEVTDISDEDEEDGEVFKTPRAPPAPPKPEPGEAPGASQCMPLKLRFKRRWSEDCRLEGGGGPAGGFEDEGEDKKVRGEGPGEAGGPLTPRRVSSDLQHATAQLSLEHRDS
Outline: (§1)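 Pools of DNA-barcoded human transcription factors, expressed in yeast as GST fusions on glutathione beads and combined with a tag-only sample, were incubated with 200 nmole of a 16-mer random double-stranded DNA library. Incubation took 30 min at room temperature in Tris/NaCl/DTT/glycerol buffer and was followed by washing, 0.1% formaldehyde crosslinking, proximity ligation (BsaI/T4 ligase, 1 h, 37 °C), PCR amplification and sequencing on an Illumina NextSeq500. Binding signal is the ratio of a hexamer's read frequency for a factor to its frequency for the tag-only sample.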

ETV3L = target: T2, ETV3L (Homo sapiens, UniProt Q6ZN32 1-361)
T2 sequence: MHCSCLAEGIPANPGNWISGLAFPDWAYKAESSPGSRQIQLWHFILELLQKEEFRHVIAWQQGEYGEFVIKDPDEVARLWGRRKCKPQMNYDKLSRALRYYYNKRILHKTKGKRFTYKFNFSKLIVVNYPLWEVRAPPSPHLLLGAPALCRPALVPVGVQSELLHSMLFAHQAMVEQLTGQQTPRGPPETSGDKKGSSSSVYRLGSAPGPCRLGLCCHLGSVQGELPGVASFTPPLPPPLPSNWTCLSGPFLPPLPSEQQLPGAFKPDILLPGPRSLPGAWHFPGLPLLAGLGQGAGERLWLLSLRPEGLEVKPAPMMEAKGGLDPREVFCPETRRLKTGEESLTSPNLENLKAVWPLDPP
Outline: as §1

ETS2 = target: T3, ETS2 (Homo sapiens, UniProt P15036 1-469)
T3 sequence: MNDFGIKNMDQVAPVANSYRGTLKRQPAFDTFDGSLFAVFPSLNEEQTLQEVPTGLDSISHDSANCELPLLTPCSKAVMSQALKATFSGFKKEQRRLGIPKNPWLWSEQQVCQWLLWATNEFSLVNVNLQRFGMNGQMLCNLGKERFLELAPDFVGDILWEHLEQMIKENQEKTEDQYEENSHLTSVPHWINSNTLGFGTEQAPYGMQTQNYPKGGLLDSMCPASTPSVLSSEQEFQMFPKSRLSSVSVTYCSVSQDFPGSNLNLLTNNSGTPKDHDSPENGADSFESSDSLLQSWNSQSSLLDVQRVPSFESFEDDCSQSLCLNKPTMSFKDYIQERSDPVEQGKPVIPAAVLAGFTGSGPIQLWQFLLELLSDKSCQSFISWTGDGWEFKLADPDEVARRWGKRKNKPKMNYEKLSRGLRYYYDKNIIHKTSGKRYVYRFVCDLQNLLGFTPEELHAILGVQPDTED
Outline: as §1

SPDEF = target: T4, SPDEF (Homo sapiens, UniProt O95238 1-335)
T4 sequence: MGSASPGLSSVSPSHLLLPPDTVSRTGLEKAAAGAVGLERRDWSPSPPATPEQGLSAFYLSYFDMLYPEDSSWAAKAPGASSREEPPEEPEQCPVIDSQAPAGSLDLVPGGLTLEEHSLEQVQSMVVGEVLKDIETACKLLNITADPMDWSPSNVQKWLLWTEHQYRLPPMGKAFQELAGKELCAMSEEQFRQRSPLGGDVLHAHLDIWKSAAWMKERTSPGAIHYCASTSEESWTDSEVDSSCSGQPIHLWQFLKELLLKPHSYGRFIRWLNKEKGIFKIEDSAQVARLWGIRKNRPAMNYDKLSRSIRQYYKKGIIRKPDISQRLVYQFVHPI
Outline: as §1

ETV7 = target: T5, ETV7 (Homo sapiens, UniProt Q9Y603 1-341)
T5 sequence: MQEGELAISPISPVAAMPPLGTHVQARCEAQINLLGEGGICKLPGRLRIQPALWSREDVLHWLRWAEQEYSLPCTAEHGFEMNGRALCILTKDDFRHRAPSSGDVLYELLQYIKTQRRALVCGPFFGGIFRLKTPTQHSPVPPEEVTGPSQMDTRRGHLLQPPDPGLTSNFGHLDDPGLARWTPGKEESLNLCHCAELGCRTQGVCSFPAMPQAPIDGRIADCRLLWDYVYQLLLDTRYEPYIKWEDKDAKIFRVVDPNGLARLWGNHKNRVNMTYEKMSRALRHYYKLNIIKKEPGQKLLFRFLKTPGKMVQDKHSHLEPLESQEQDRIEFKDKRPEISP
Outline: as §1

ELF5 = target: T6, ELF5 (Homo sapiens, UniProt Q9UKW6-2 1-255)
T6 sequence: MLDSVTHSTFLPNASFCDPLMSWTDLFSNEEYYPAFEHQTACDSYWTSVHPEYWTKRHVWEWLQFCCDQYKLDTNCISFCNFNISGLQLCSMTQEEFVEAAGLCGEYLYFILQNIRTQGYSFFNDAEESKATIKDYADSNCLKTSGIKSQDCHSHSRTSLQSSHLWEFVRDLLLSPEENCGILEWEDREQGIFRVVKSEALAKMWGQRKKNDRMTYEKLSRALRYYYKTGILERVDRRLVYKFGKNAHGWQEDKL
Outline: as §1

ETV3 = target: T7, ETV3 (Homo sapiens, UniProt P41162-2 1-143)
T7 sequence: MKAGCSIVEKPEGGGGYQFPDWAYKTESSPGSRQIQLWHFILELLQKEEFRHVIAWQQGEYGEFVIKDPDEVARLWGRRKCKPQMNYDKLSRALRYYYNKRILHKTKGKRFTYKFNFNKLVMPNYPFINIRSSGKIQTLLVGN
Outline: as §1

ETV6 = ETV6 (Homo sapiens, UniProt P41212 1-452)
Outline: as §1

ETV6, sequence (P41212 whole entry): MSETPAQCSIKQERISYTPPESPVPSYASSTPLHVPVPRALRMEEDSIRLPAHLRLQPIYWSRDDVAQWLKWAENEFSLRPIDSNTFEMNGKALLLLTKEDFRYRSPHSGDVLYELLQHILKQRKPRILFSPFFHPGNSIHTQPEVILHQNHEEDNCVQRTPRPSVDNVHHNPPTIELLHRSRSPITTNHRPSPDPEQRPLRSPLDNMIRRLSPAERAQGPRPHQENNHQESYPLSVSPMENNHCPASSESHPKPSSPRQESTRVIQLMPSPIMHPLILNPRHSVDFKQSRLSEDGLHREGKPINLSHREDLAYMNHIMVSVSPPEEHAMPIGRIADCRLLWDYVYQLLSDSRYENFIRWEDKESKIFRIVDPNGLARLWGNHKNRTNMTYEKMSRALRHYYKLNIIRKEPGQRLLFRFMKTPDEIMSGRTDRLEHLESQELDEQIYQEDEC

Sequence | binding signal (ERF) | binding signal (ETV3L) | binding signal (ETS2) | binding signal (SPDEF) | binding signal (ETV7) | binding signal (ELF5) | binding signal (ETV3) | binding signal (ETV6)
CTCCGA | 1.41 fold enrichment (6-mer frequency, TF over GST control) | 1.38 fold enrichment (6-mer frequency, TF over GST control) | 1.35 fold enrichment (6-mer frequency, TF over GST control) | 1.36 fold enrichment (6-mer frequency, TF over GST control) | 1.24 fold enrichment (6-mer frequency, TF over GST control) | 1.23 fold enrichment (6-mer frequency, TF over GST control) | 1.3 fold enrichment (6-mer frequency, TF over GST control) | 1.33 fold enrichment (6-mer frequency, TF over GST control)
CATCCC | 1.2 fold enrichment (6-mer frequency, TF over GST control) | 1.26 fold enrichment (6-mer frequency, TF over GST control) | 1.33 fold enrichment (6-mer frequency, TF over GST control) | 1.47 fold enrichment (6-mer frequency, TF over GST control) | 1.2 fold enrichment (6-mer frequency, TF over GST control) | 1.44 fold enrichment (6-mer frequency, TF over GST control) | 1.16 fold enrichment (6-mer frequency, TF over GST control) | 1.24 fold enrichment (6-mer frequency, TF over GST control)
TCTTGG | 1.4 fold enrichment (6-mer frequency, TF over GST control) | 1.43 fold enrichment (6-mer frequency, TF over GST control) | 1.27 fold enrichment (6-mer frequency, TF over GST control) | 1.27 fold enrichment (6-mer frequency, TF over GST control) | 1.38 fold enrichment (6-mer frequency, TF over GST control) | 1.31 fold enrichment (6-mer frequency, TF over GST control) | 1.29 fold enrichment (6-mer frequency, TF over GST control) | 1.19 fold enrichment (6-mer frequency, TF over GST control)
TGATCT | 1.35 fold enrichment (6-mer frequency, TF over GST control) | 1.1 fold enrichment (6-mer frequency, TF over GST control) | 1.31 fold enrichment (6-mer frequency, TF over GST control) | 1.23 fold enrichment (6-mer frequency, TF over GST control) | 1.11 fold enrichment (6-mer frequency, TF over GST control) | 1.22 fold enrichment (6-mer frequency, TF over GST control) | 1.25 fold enrichment (6-mer frequency, TF over GST control) | 1.06 fold enrichment (6-mer frequency, TF over GST control)
TAATAC | 1.14 fold enrichment (6-mer frequency, TF over GST control) | 1.1 fold enrichment (6-mer frequency, TF over GST control) | 1.12 fold enrichment (6-mer frequency, TF over GST control) | 1.12 fold enrichment (6-mer frequency, TF over GST control) | 1.11 fold enrichment (6-mer frequency, TF over GST control) | 1.09 fold enrichment (6-mer frequency, TF over GST control) | 1.03 fold enrichment (6-mer frequency, TF over GST control) | 1.12 fold enrichment (6-mer frequency, TF over GST control)
ATGTTC | 1.27 fold enrichment (6-mer frequency, TF over GST control) | 1.31 fold enrichment (6-mer frequency, TF over GST control) | 1.25 fold enrichment (6-mer frequency, TF over GST control) | 1.3 fold enrichment (6-mer frequency, TF over GST control) | 1.3 fold enrichment (6-mer frequency, TF over GST control) | 1.32 fold enrichment (6-mer frequency, TF over GST control) | 1.34 fold enrichment (6-mer frequency, TF over GST control) | 1.18 fold enrichment (6-mer frequency, TF over GST control)
TGCTCG | 1.38 fold enrichment (6-mer frequency, TF over GST control) | 1.46 fold enrichment (6-mer frequency, TF over GST control) | 1.29 fold enrichment (6-mer frequency, TF over GST control) | 1.07 fold enrichment (6-mer frequency, TF over GST control) | 1.18 fold enrichment (6-mer frequency, TF over GST control) | 1.18 fold enrichment (6-mer frequency, TF over GST control) | 1.3 fold enrichment (6-mer frequency, TF over GST control) | 1.31 fold enrichment (6-mer frequency, TF over GST control)
ATTTAT | 1.51 fold enrichment (6-mer frequency, TF over GST control) | 1.54 fold enrichment (6-mer frequency, TF over GST control) | 1.47 fold enrichment (6-mer frequency, TF over GST control) | 1.4 fold enrichment (6-mer frequency, TF over GST control) | 1.48 fold enrichment (6-mer frequency, TF over GST control) | 1.39 fold enrichment (6-mer frequency, TF over GST control) | 1.41 fold enrichment (6-mer frequency, TF over GST control) | 1.4 fold enrichment (6-mer frequency, TF over GST control)
